Screens (PubChem)
GDH-TPI inh = GDH-TPI coupled enzyme inhibition counter-screen | GDH-TPI coupled enzyme counterscreen, NADH absorbance | inhibition, % at 4.8 µM | AID 588335 | actives 1.2% (n = 360,000); in the data active means inhibition above about 30%
Mtb FBA inh = Mtb fructose-bisphosphate aldolase inhibition; actives 2.3% (n = 360,000); purified M. tuberculosis FBA, fluorescence read-out; AID 588726; inhibition, % at 1 µM; in the data active means inhibition above about 27%
Target sequence (P9WQA3 whole entry, looked up): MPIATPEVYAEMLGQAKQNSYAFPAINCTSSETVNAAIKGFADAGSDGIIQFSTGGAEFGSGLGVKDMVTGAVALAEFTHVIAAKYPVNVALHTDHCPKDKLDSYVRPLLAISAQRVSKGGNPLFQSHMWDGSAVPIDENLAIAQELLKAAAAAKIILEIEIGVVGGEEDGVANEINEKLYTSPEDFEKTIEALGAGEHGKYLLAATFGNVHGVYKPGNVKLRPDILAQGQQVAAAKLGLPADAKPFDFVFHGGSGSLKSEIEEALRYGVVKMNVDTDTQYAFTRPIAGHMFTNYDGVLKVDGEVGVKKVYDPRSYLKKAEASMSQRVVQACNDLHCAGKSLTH
RecA intein inh = blocks M. tuberculosis RecA intein splicing; actives 0.75% (n = 290,000); inhibition, % (no concentration beside the values); cell-free RecA intein splicing, fluorescence; in the data active means inhibition above about 30%; inconclusive means no clear call, values can overlap the other calls
Mtb bLac sens = beta-lactam sensitization of Mtb H37Rv. M. tuberculosis H37Rv growth with meropenem, percent inhibition. inhibition, % at 25 µM. actives 0.27% (n = 330,000). AID 434955; call rule not given here;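 further: growth measured after seven days incubation then overnight dye step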
Rv3671c protease = Rv3671c (M. tuberculosis) protease inhibition; actives 0.048% (n = 320,000); inhibition, % at 5.96 µM; AID 2606; in the data active means inhibition above about 38%;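 further: extracellular domain of Rv3671c used as enzyme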
Mtb UGM inh = Mtb UDP-galactopyranose mutase inhibition; AID 504406; actives 0.06% (n = 320,000); purified UGM, fluorescence polarization probe displacement; P9WIQ1; inhibition, % at 10 µM; in the data active means inhibition above about 10%, passing the limit was not always enough; inconclusive means no clear call, values can overlap the other calls
Each line names hits and unclear results; the compound was inactive in the other large screens. Sampled rows, rich in hits. Any-hit rate of the full collection: about 4%.

C=C1C(=O)O[C@@H]2C[C@@H](C)[C@@H]3C=CC(=O)[C@@]3(C)[C@@H](OC(=O)CC(=O)O[C@H]3[C@@H]4C(=C)C(=O)O[C@@H]4C[C@@H](C)[C@@H]4C=CC(=O)[C@]43C)[C@H]12	RecA intein inh 33
CCOC(=O)c1csc(-c2csc(CCNC(=O)c3ccccc3)n2)n1	none (no result: RecA intein inh, Mtb bLac sens, Rv3671c protease, Mtb UGM inh)
S=C(N/N=C/c1ccc(Cl)c(Cl)c1)Nc1ccccc1Cl	none
Cc1ccc(/C=N/NC(=O)C(O)c2ccccc2)o1 (stereo unspecified)	GDH-TPI inh 30.6
CC(C)N(C(=O)[C@H]1C[C@H](CC(=O)NCCC2=CCCCC2)C(=O)N2CCc3c([nH]c4ccc(Cl)cc34)[C@]12C)C(C)C	none (no result: RecA intein inh, Mtb bLac sens, Rv3671c protease, Mtb UGM inh)
Cc1cc(=O)oc2c3c(cc(OCC(=O)N[C@@H](C)C(=O)O)c12)OC(C)(C)CC3	Mtb FBA inh active (no result: Rv3671c protease)
O=C(OCC(=O)N1CCN(C(=O)COC(=O)c2ccccc2NCCO)CC1)c1ccccc1NCCO	Mtb FBA inh 161.7 (no result: RecA intein inh, Mtb bLac sens, Rv3671c protease, Mtb UGM inh)
CCn1c(NC(=O)C(C)C)c2ccccc2nc1=O	none
CN(C)c1ccc(C(=O)n2nnc3ccccc32)cc1	RecA intein inh 49.2
COC(=O)C1=CN(C(C)C)C=C(C(=O)OC)C1c1cc(Br)c(OC)c(OC)c1	Mtb FBA inh 153.6
COc1cc(/C=N/NC(=O)c2ccc(NS(=O)(=O)c3cccs3)cc2)cc(OC)c1O	GDH-TPI inh 39 (no result: RecA intein inh)
O=[N+]([O-])c1cccc(/C=C/c2nc[nH]c2[N+](=O)[O-])c1	GDH-TPI inh 42
CCOC(=O)c1cc2c(c(-c3ccccc3)n1)[C@@H](CCO)N(S(=O)(=O)C(C)(C)C)C2	none (no result: RecA intein inh, Mtb bLac sens, Rv3671c protease, Mtb UGM inh)
COC(=O)c1sc(=S)n(Cc2ccccc2)c1C	GDH-TPI inh 46.2
COc1cc(/C=C/C(=O)OCC(=O)NCCc2ccc(S(N)(=O)=O)cc2)ccc1OCC#N	none (no result: RecA intein inh, Mtb bLac sens, Rv3671c protease, Mtb UGM inh)
CCOCCCn1c(=NC(=O)c2cccs2)c(C#N)cc2c(=O)n3cccc(C)c3nc21	Mtb FBA inh active
CC(=O)N1CCN(c2ccc(N=Cc3c(O)n(Cc4ccccc4)c(=O)[nH]c3=O)cc2)CC1	GDH-TPI inh 33 (no result: Mtb bLac sens, Rv3671c protease, Mtb UGM inh)
C=CCNC1=C(Cl)C(=O)N(c2cccc(Cl)c2Cl)C1=O	none (no result: Mtb bLac sens)
N#Cc1nc(-c2cccs2)oc1NCc1ccc2c(c1)OCO2	Mtb FBA inh 112
COc1cc(/C=C/C2=NNC(=O)CC2)cc(OC)c1OC	GDH-TPI inh 45
O=C(CN(CC1CCCO1)C(=O)CNS(=O)(=O)c1ccc(F)cc1)NCCc1ccccc1 (stereo unspecified)	none
CC(=O)OC[C@]12CC[C@H]3[C@@](C)(CC[C@H]4C(C)(C)CCC[C@]34C)[C@@H]1CC(C1=CC(=O)OC1O)O2 (stereo partly specified)	none (no result: RecA intein inh, Mtb bLac sens, Rv3671c protease, Mtb UGM inh)
O=C(COC(=O)c1ccccn1)NC1CCCCC1	none
O=C(Nc1ccc2nn(-c3ccccc3)nc2c1)c1cccnc1	GDH-TPI inh 35
COc1ccc(-c2nc3ccc(C)cn3c2NCc2ccccc2)cc1SC1CCCCC1	none
Cc1cc(-c2nc3cccnc3s2)ccc1NS(=O)(=O)c1cccs1	GDH-TPI inh 41.9, Mtb FBA inh active
COc1cc(C2C(C#N)=C(N)Oc3cc(C)oc(=O)c32)ccc1OC(=O)N1CCOCC1 (stereo unspecified)	none
CC1S/C(=N/N=C/c2cccs2)NC1=O (stereo unspecified)	GDH-TPI inh 42
Cc1nc(N2CCCCC2)c2sc(=S)n(C)c2n1	none
COc1ccc([C@H]2CC(=O)C=C(/C=C/c3ccccc3)C2)cc1OC	GDH-TPI inh 37.8 (no result: RecA intein inh)
COc1cc2ccc(C(C)=NNC(N)=S)cc2cc1OC	GDH-TPI inh 42.5 (no result: RecA intein inh, Mtb bLac sens, Rv3671c protease, Mtb UGM inh)
O=C(CN1C(=O)S/C(=C\C=C\c2ccccc2)C1=O)Nc1ccc(O)cc1	GDH-TPI inh 33
C/C(=N\NC(=S)Nc1c(C)cccc1C)c1cc2ccccc2o1	none
CNc1ccccc1C(=O)OCC(C)=O	Mtb FBA inh 62.5
CCC(C)(C(=O)Nc1ccc2c(c1)OCCO2)N(C(C)=O)c1ccc(C(N)=O)cc1 (stereo unspecified)	GDH-TPI inh 31.8, Mtb bLac sens inconclusive
O=C1NC(=O)C(=Cc2ccccc2[N+](=O)[O-])S1	none (no result: RecA intein inh, Mtb bLac sens, Rv3671c protease, Mtb UGM inh)
CC(C)c1[nH]nc2c1C(c1cccc(OC(=O)N3CCOCC3)c1)C(C#N)=C(N)O2 (stereo unspecified)	RecA intein inh 45
O=C(O)c1cccc(-c2ccccc2)c1O	Mtb FBA inh 116.3 (no result: RecA intein inh, Mtb bLac sens, Rv3671c protease, Mtb UGM inh)
O=[N+]([O-])c1ccc(Nc2nc(N/N=C\c3ccc4c(c3)OCO4)nc(N3CCCCC3)n2)cc1	GDH-TPI inh 35
COc1ccc(C(=O)COc2ccc(F)cc2)c(O)c1	none
